According to PubChem BioAssay (NCI):
The panel holds about 83,000 compounds, 20% with a hit somewhere; the sample as a whole holds those more often.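 How to read the values: 0–100, growth inhibition (40 = 60% inhibited); 0, no net growth; -100 to 0, cell death (-40 = 40% of starting cells died; -100 = all dead).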 The source made the active and inactive calls. How the source made its calls: active means growth percent below 10; inactive means the rest.

What was measured:
Experiment in all cases: NCI-60 one-dose screen, 48 h (100 = growth as untreated, 0 = no growth, -100 = all killed)
Details in all cases: 10 µM unless noted
[1] = test system: SR leukemia
[2] = test system: RPMI-8226 leukemia
[3] = test system: OVCAR-8 ovarian
[4] = test system: OVCAR-5 ovarian
[5] = test system: OVCAR-4 ovarian
[6] = test system: SK-OV-3 ovarian
[7] = test system: IGROV1 ovarian
[8] = test system: OVCAR-3 ovarian
[9] = test system: HS 578T breast
[10] = test system: NCI/ADR-RES ovarian
[11] = test system: T-47D breast
[12] = test system: BT-549 breast
[13] = test system: MDA-MB-435 melanoma
[14] = test system: SW-620 colon
[15] = test system: MCF7 breast
[16] = test system: HCT-116 colon
[17] = test system: HCC-2998 colon
[18] = test system: KM12 colon

Measured: growth

C/C(=C\CCc1ccsc1)CC/C=C(\C)CCCN1CCSCC1
inactive: [1] 53.6% | [2] 58% | [3] 99.9% | [4] 94.8% | [5] 84.3% | [6] 93.1% | [7] 94.1% | [8] 82.3% | [9] 93.2% | [10] 84.9% | [11] 70.1% | [12] 97.1% | [13] 85.9% | [14] 92% | [15] 90.9% | [16] 77.7% | [17] 96.4% | [18] 84.3%

CCN1CCN(c2nc(NNC(=O)Cc3ccccc3)nc(N3CCN(C(c4ccccc4)c4ccccc4)CC3)n2)CC1
active: [1] -22.3% | [13] -33.7%
inactive: [2] 36.6% | [3] 64.4% | [4] 102% | [5] 86.6% | [6] 114% | [7] 64.1% | [8] 46.2% | [9] 96.1% | [10] 90.4% | [11] 29.9% | [12] 88.1% | [14] 16.5% | [15] 33.9% | [16] 28.3% | [17] 38.5% | [18] 59%

CCSc1nc(Nc2ccc(S(=O)(=O)Nc3ccon3)cc2)c(C#N)c(-c2cccc(Br)c2)n1
inactive: [1] 93.7% | [2] 79.3% | [3] 91.2% | [4] 89.6% | [5] 103% | [6] 99.1% | [7] 122% | [8] 117% | [9] 105% | [10] 110% | [11] 81% | [12] 90.2% | [13] 102% | [14] 110% | [15] 79.2% | [16] 85% | [17] 106% | [18] 95.1%

CCOC(=O)C(C(=O)OCC)C1CCCCC1
inactive: [1] 97.3% | [2] 101% | [3] 102% | [4] 105% | [5] 102% | [6] 108% | [7] 93.2% | [8] 110% | [9] 109% | [10] 109% | [11] 100% | [12] 104% | [13] 101% | [14] 104% | [15] 98.6% | [16] 104% | [17] 111% | [18] 105%

c1ccc(CN=C(NCc2ccccc2)NCc2ccccc2)cc1
inactive: [1] 77.4% | [2] 43.5% | [3] 56.4% | [4] 100% | [5] 30.2% | [6] 73.5% | [7] 60.4% | [8] 51.4% | [9] 96.7% | [10] 86% | [11] 26.3% | [12] 82.2% | [13] 66.9% | [14] 77.3% | [15] 36.5% | [16] 46.4% | [18] 62.6%

OC(c1cc(-c2cccc(Cl)c2)nc2ccccc12)C1CCCCN1 (stereo unspecified)
inactive: [6] 48.3% | [9] 34.9% | [12] 67%
active: [1] -33.8% | [2] -26.8% | [3] -52.6% | [4] 2.42% | [5] -7.1% | [7] -61.7% | [8] -13.1% | [10] -29.4% | [11] -71.6% | [13] -56.9% | [14] -66.6% | [15] -86.9% | [16] -89.8% | [18] -88.1%
